{"source": "PubChem BioAssay AID818", "about": "(SRMLSC, 2007)", "note": "Out of some 140,000 compounds screened, about 2,100 (1.5%) were called active.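 How the source made its calls: active means viability at or under a set limit, the compound median less 4 SD (cut at about 6% in these data); inactive means the rest.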 What follows is part of a selection rich in actives, with near analogues and random picks from the rest.", "data": [{"assay": "primary screen for suppressors of beta-catenin knockout HCT116 cell growth, colon tumor, human (AID 818);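 further: 0% = Hyamine 1622 control at 20 µM and 100% = untreated cell control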", "settings": "CellTiter-Glo, 60 h, at 10 µM, active compounds read low", "values": [{"smiles": "CCCC(NC(=O)c1ccco1)c1nc2ccccc2[nH]1", "note": "(stereo unspecified)", "viability": "101% (inactive)"}, {"smiles": "CCOc1ccc(NC(=O)CCC(=O)N/N=C/c2ccc([N+](=O)[O-])s2)cc1", "viability": "5.45% (active)"}, {"smiles": "C=CCOc1c(Br)cc(/C=N\\n2nnnc2N)cc1OC", "viability": "85.3% (inactive)"}, {"smiles": "COC1=CCC2([N+](=O)[O-])CN(CC(=O)O)CC1([N+](=O)[O-])C2", "note": "(stereo unspecified)", "viability": "99% (inactive)"}, {"smiles": "O=C(c1cccc2ccccc12)N1CCN(c2ccccc2F)CC1", "viability": "83.3% (inactive)"}, {"smiles": "CC(=O)Nc1ccc(NC(=S)NC(=O)c2ccc([N+](=O)[O-])c(C)c2)cc1", "viability": "93.3% (inactive)"}, {"smiles": "CCOC(=O)c1nn(-c2ccccc2F)c2nc(Nc3ccccc3)cc(=O)n12", "viability": "94.3% (inactive)"}, {"smiles": "NS(=O)(=O)c1ccc(N=Cc2ccc(Br)s2)cc1", "viability": "101% (inactive)"}, {"smiles": "N=c1n(CCc2ccccc2)c2ccccc2n1Cc1ccccc1F", "viability": "3.71% (active)"}, {"smiles": "Cc1ccc(O)c(-c2cc(C(=O)Nc3c(C)n(C)n(-c4ccccc4)c3=O)[nH]n2)c1", "viability": "80.2% (inactive)"}, {"smiles": "CCOC(=O)c1c(NC(=O)C2(C)Cc3ccccc3C(=O)O2)sc2c1CCCC2", "note": "(stereo unspecified)", "viability": "79.4% (inactive)"}, {"smiles": "O=C(COC(=O)/C=C/c1ccc(S(=O)(=O)N2CCCCCC2)cc1)NCc1ccccc1Cl", "viability": "106% (inactive)"}, {"smiles": "Cc1cc(C)c2c(n1)sc1c(=O)n(-c3ccccc3)c(=O)[nH]c12", "viability": "95.9% (inactive)"}, {"smiles": "CCN1CN(Cc2ccccc2)CNC1=S", "viability": "94.5% (inactive)"}, {"smiles": "NC(=O)Nc1ccccc1C(=O)NCCc1ccccc1", "viability": "99.7% (inactive)"}, {"smiles": "Cc1ccc2c(CC(=O)NCc3cccs3)coc2c1", "viability": "102% (inactive)"}, {"smiles": "COC(=O)C(NC(=O)c1ccc(OC)cc1)(Nc1ncc(S(=O)(=O)c2ccc([N+](=O)[O-])cc2)s1)C(F)(F)F", "note": "(stereo unspecified)", "viability": "77.8% (inactive)"}, {"smiles": "Nc1nc(SCC(=O)NNc2c(Cl)cc(Cl)cc2Cl)n[nH]1", "viability": "98.6% (inactive)"}, {"smiles": "Cc1ccc(NC(=O)c2oc(=O)c3ccccc3c2-c2ccccc2)c(C)c1", "viability": "38.7% (inactive)"}, {"smiles": "COc1ccc(OC)c(C2C3=C(N=c4s/c(=C\\c5cccc(O)c5)c(=O)n42)c2ccccc2CC3)c1", "note": "(stereo unspecified)", "viability": "3.2% (active)"}, {"smiles": "O=C(/C=C/Sc1ncn[nH]1)c1ccc(Cl)cc1", "viability": "4.54% (active)"}, {"smiles": "CSc1nc(N)c(C#N)c(-c2ccccc2Cl)c1C#N", "viability": "89.2% (inactive)"}, {"smiles": "COc1ccc(/C=C/C(=O)c2cc(Br)ccc(=O)c2O)cc1", "viability": "11.3% (inactive)"}, {"smiles": "N=c1c2c(-c3ccccc3)c(-c3ccccc3)n(Cc3ccccc3)c2ncn1CCCO", "viability": "1.54% (active)"}, {"smiles": "Cc1cc(C)c(C#N)c(SCC(=O)NN2CC(=O)N(c3ccccc3F)CC2=O)n1", "viability": "99.8% (inactive)"}, {"smiles": "COc1ccccc1N=Cc1c(O)c2ccccc2oc1=O", "viability": "84.7% (inactive)"}, {"smiles": "CN(C)S(=O)(=O)c1ccc(N2CCCC2=O)c([N+](=O)[O-])c1", "viability": "83% (inactive)"}, {"smiles": "CCOc1ccc2nc(Nc3nc4ccc(NC(C)=O)cc4s3)sc2c1", "viability": "74.6% (inactive)"}, {"smiles": "COc1ccccc1/C=N\\Nc1cc(C)nc(-n2nc(C)cc2C)n1", "viability": "3.9% (active)"}, {"smiles": "c1ccc2[nH]c(NCCN3CCOCC3)nc2c1", "viability": "92% (inactive)"}, {"smiles": "Cc1c(Cl)cccc1NC(=O)Nc1ccc(C(=O)N2CCCC2)cc1", "viability": "70.1% (inactive)"}]}]}
